Results published in PubChem BioAssay (NCI).
This is part of a sample that, as a whole, favours compounds with a hit. Of some 83,000 tested, about 20% had one in any assay.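 Testing used 96-well plates and a 48-hour single-concentration exposure. Example: -40 means 40% of the starting cells died.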 Unmarked numbers belong to inactive results. Active and inactive are the calls of the source. The calls were made as follows: active = growth percent below 10; inactive = the rest.

What was measured:
Test in all cases: NCI-60 one-dose screen, 48 h (100 = growth as untreated, 0 = no growth, -100 = all killed)
Settings in all cases: 10 µM unless noted
[1] = test system: HT29 colon
[2] = test system: SNB-75 CNS
[3] = test system: SNB-19 CNS
[4] = test system: U251 CNS
[5] = test system: PC-3 prostate
[6] = test system: SK-MEL-5 melanoma
[7] = test system: UACC-62 melanoma
[8] = test system: LOX IMVI melanoma
[9] = test system: SK-MEL-28 melanoma

SMILES | growth [1] | growth [2] | growth [3] | growth [4] | growth [5] | growth [6] | growth [7] | growth [8] | growth [9]
CCOC(=O)c1ccc2n1CCCc1cnc(NC(C)=O)nc1-2 | 106% | 85.5% | 99.7% | 102% | 93.1% | 100% | 93.9% | 99.7% | 99.2%
Cc1ccc(OCCn2ccc(=O)n(CCOc3ccc(Cl)cc3C(=O)c3cc(C)cc(C)c3)c2=O)cc1 | 18.9% | 33.5% | 57.5% |  | 29.2% | 49.2% | 32.7% | 47% | 68.3%
Cc1ccc(C(=O)Nc2ccc(CN3CCN(C)CC3)c(C(F)(F)F)c2)cc1C#Cc1cnc(N)c2ccc(C#N)cc12 | 10.5% | 51.5% | 63.3% | 48.9% | 51.7% | 13.5% | 25.4% | 21% | 12.9%
CC(C)(CNC1CCCCC1)OC(=O)c1ccccc1 | 95.5% | 105% | 103% | 100% | 91.6% | 97.7% | 106% | 96.7% | 114%
Nc1nc(-c2cccc(Br)c2)cc(-c2cc3ccccc3oc2=O)n1 | 117% |  | 109% | 106% | 122% | 89.7% | 101% | 95.8% | 126%
COc1ccc(-c2nnc(SCC(=O)Nc3ccc(C(=O)/C=C/c4cc(OC)c(OC)c(OC)c4)cc3)n2-c2ccccc2)cc1OC | 3.6% [100 µM] (active) | -22% [100 µM] (active) | -19.9% [100 µM] (active) | -96.9% [100 µM] (active) | 10.9% [100 µM] | -14.6% [100 µM] (active) | -42.9% [100 µM] (active) | -88.5% [100 µM] (active) | 18.3% [100 µM]
C=CN(C)S(C)(=O)=O | 72.1% | 32.6% | 50.1% | 19.2% | 16.9% | 12.1% | 43% | 29.7% | 38.7%
O=Nc1c(-c2c(O)[nH]c3cc(Br)ccc23)[nH]c2ccccc12 | 0.864% (active) | -13.3% (active) | 15.1% | 29.4% | -2.93% (active) |  | 38.9% | 8.85% (active) | -100% (active)
Cn1cnc2nc[nH]c2c1=S | 94.5% | 79.2% | 103% | 103% | 86.4% | 100% | 98.5% | 99.4% | 112%
C/C(=N\Nc1ccc(Cl)cn1)c1ccc2ccccc2n1 | 16.3% | 32.5% | 24.7% | 6.99% (active) | 17.7% | -45% (active) | -7.97% (active) | 2.73% (active) | 17.5%
Oc1ccc(CN(Cc2ccc(C(F)(F)F)cc2)Cc2ccc(O)c3ncccc23)c2cccnc12 | 11.3% | 33.5% | 30.8% | 1.77% (active) | 12.9% | -32.6% (active) | -21.3% (active) | 18.7% | 32.3%
Cc1ccc2c(c1)C(=O)CCS2 | 103% | 80.8% | 111% | 92.9% | 101% | 104% | 97.4% | 95% | 102%
O=C(Nc1ccc(-n2cc(-c3ccncc3)c(-c3ccc(Cl)c(O)c3)n2)cc1)c1ccc(Cl)c(C(F)(F)F)c1 | -86.3% (active) | -48.6% (active) | 32.5% | -49.1% (active) | -19.9% (active) | -97.5% (active) | -3.14% (active) | -5.19% (active) | -38.3% (active)
COc1ccccc1Cn1cc2c(c1)-c1oncc1CC2 | 9.87% (active) | 13.7% | 38.3% | 28.4% | 25.4% |  | 54.6% | 37.5% | 55.3%
CC(=O)CC(=O)OC/C=C(/C)CCC=C(C)C | 108% | 105% | 107% | 104% | 111% | 99.6% | 97.9% | 97.7% | 113%
CCCCCCC(C)N(CC(C)(C)O)C(=O)c1ccc([N+](=O)[O-])cc1 (stereo not given) | 91.6% | 97.3% | 95.4% | 97.4% | 87.2% | 95% | 91.4% | 104% | 111%
